MARV entry inh: Marburg virus entry inhibition; Marburg virus pseudotyped entry inhibition, cell reporter; Potency, µM (top dose mostly 37.8 µM), without a hit: top-dose activity change, negative = inhibition, most hits filed as inhibitors; AID 540276; 300,000 tested, 1.8% active; calls by dose curve; tested in HEK293 cells; note: potency is the fitted concentration of half-maximal effect
FMDV antiviral: antivirals against foot and mouth disease virus; FMDV antiviral cell-based qHTS; 410,000 tested, 1.2% active; Potency, µM (highest dose often 57.9 µM), for the others: at the highest dose activity change, negative = inhibition, usual class: inhibitors; calls by dose curve; tested in HEK293T cells; note: read-out not given here; potency is the fitted concentration of half-maximal effect; nearly all actives have a fitted effect of over 45% in size
HCMV antiviral: human cytomegalovirus inhibition. HFF cells, HCMV-luciferase reporter, 72 h; hits give low values. activity change, negative = inhibition, % at 57.5 µM. 410,000 tested, 4.5% active; in the data active = activity change below about -60%; inconclusive = no clear call, values can overlap the other calls; inactive = above about -39%
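HFF cells seeded 16 h at 37C, treated with compounds, infected with luciferase-reporter HCMV at MOI 1 PFU/cell; luciferase read at 72 h post infection, normalized to buffer-only and Salinomycin controls.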
Lassa entry inh: Lassa virus entry inhibition; 300,000 tested, 1.2% active; Potency, µM (doses to about 37.9 µM), without a hit: at the highest dose activity change, negative = inhibition, most hits filed as inhibitors; Lassa virus pseudotype entry inhibition, cell reporter; AID 540256; calls by dose curve; tested in HEK293 cells; note: potency is the fitted concentration of half-maximal effect; nearly all actives have a fitted effect of over 50% in size
Numbers without * were called inactive; ? = inconclusive; · = no result shown; ! = a repeat was not active; [ ] = dose if it differs, or a comment. The list is not random: actives were taken first. Their share in the collection is about 6.2%. % is set by controls: 0 for no effect and ±100 for the full control effect.

SMILES	MARV entry inh	FMDV antiviral	HCMV antiviral	Lassa entry inh
COc1ccc(-c2nsc(NC(=O)C(C)Oc3ccc(Cl)c(C)c3)n2)cc1 (stereo unspecified)	0.6%[46.1 µM]	?	-64.7*	6.7%[46.1 µM]
COc1cc(OC)c(C(=O)O/N=C(\N)c2ccc(C)cc2)cc1OC	7.94µM*	18.9%	20.1	?
O=C(CN1C(=O)c2ccccc2S1(=O)=O)c1ccccc1Cl	·	·	-86.3*	·
COc1ccc(Nc2nc(N)c(C(=O)c3ccc(OC)cc3)s2)cc1	?	3.3%	1.1	?
COCC(=O)Nc1cc(C(=O)N2CCc3c([nH]c4ccccc34)C2)cc2nc(-c3ccccc3)n(C)c12	·	-14.4%	·	·
CC1CCN(S(=O)(=O)c2ccc(C(=O)Nc3nnc(C4=COCCO4)o3)cc2)CC1	·	-24.4%	-70.3*	·
O=C(Nc1cccc(Cl)c1)NN(c1ccccc1)C1CCS(=O)(=O)C1 (stereo unspecified)	·	·	-9.0	·
O=C(N/N=C/c1ccc2ncccc2c1)c1ccco1	1.26µM*	-77.1%	4.8	2.51µM*
COc1ccc(Cl)cc1CSc1n[nH]c(C)n1	16.3%	16.3%	-27.3	19.2%
OC(c1ccc(F)cc1)c1nc(-c2ccc(Cl)cc2)cs1 (stereo unspecified)	·	8.1%	-66.1*	·
Cc1c(C(=O)Nc2ccc(C(C)C)cc2)sc2nc3n(c(=O)c12)CCC3	·	?	?	0.2%[46.1 µM]
O=[N+]([O-])c1ccc(SN2CCCCC2)c([N+](=O)[O-])c1	·	·	11.9	·
CSc1nc(Nc2ccc(Cl)cc2)c(C#N)c(=O)[nH]1	-0.7%	-18.5%	47.9	-5.9%
O=C(c1cccs1)N(Cc1nc2sc3c(c2c(=O)[nH]1)CCCC3)C1CCCC1	?	4.5%	-71.2*	3.55µM*
COc1ccc(N(CCCN2C(=O)c3cccc4cccc(c34)C2=O)C(=O)c2cccs2)cc1	2.5%	-29.0%	-21.3	0.1%
Cc1ccc(C)c(S(=O)(=O)c2nnn3c2nc(NC(C)C)c2sccc23)c1	·	?	-69.9*	-23.0%[46.1 µM]
Clc1cccc(-c2nc(-c3ccccn3)no2)c1	?	?	-8.0	1.78µM*
Cc1ccccc1NC(=O)C(C)OC(=O)C1CC(=O)N(Cc2ccco2)C1 (stereo unspecified)	·	-2.2%	-102.1*	·
O=C(CCc1ccccc1)NC(c1cccs1)c1cc(Cl)c2cccnc2c1O (stereo unspecified)	?	-25.8%	-101.8*	2.82µM*
O=C(Cc1ccccc1)N(Cc1cccnc1)c1nc2c(F)cc(F)cc2s1	·	-3.4%	0.0	12.6µM*
NCC[C@H]1CCC[C@H](CCN)N1	-3.7%	·	·	·
CCOc1cc(/C=C/c2ccc3cccc([N+](=O)[O-])c3n2)ccc1OCC(=O)N(C)C	?	?	-109.2*	·
O=C(c1ccc(F)cc1)N1CC(=O)N2[C@@H](CO)[C@@H](c3ccc(Br)cc3)[C@@H]2C1	·	·	-1.1	·
CCOc1ccc(N(CC(=O)Nc2ccc(C)cc2)S(=O)(=O)c2c(C)noc2C)cc1	-4.9%	0.0%	-34.0	·
CCOC(=O)C1(CCc2ccccc2)CCN(C2CCSCC2)CC1	10µM*	-13.9%	-26.7	?
SMILES	MARV entry inh	FMDV antiviral	HCMV antiviral	Lassa entry inh
CC(C)NS(=O)(=O)c1ccc(OCC(=O)N2CCN(c3ccccc3F)CC2)cc1	-15.2%[46.1 µM]	-29.7%	26.7	-3.6%[46.1 µM]
CCCn1c(N)c(C(=O)CSc2nc(C)nc3sc(C)c(C)c23)c(=O)[nH]c1=O	-6.1%	-13.4%	-15.8	-2.5%
CCOC(=O)C1(CCOc2ccccc2)CCN(Cc2cccc(OCCO)c2)CC1	?	?	61.8	-17.3%
OCC1(Cc2ccccc2)CCN(Cc2cnc(-c3cccc4ccccc34)nc2)CC1	?	?	13.4	13.6%[46.1 µM]
CCCC(=O)N1CCCC1(C)C(=O)Nc1ccc2c(c1)CCN2C(C)=O (stereo unspecified)	·	-11.4%	4.5	·
COC1=C(C(=O)c2ccccc2)C(=O)[C@@]2(CC=C(C)C)CC(C#N)C[C@@]1(CC=C(C)C)C2=O (stereo partly specified)	-16.4%[14.2 µM]	·	·	-36.0%[14.3 µM]
Nc1ccc(C(=O)n2c3ccccc3c3ccccc32)cc1	3.98µM*	?	-79.1*	?
Cc1cccc(N2CCN(S(=O)(=O)c3ccc(-c4cnc(C5CC5)o4)cc3)CC2)c1C	·	?	-17.4	?
CCOc1cc(/C=N\Nc2ncc(F)c(N3CCOCC3)n2)ccc1Oc1nc(Cl)ncc1F	?	15.8µM*	-72.7*	?
Cc1c(NC(=O)c2cccs2)cccc1-c1nc2cc(Cl)ccc2o1	-14.0%[46.1 µM]	-3.7%	-13.4	13.0%[46.1 µM]
Clc1ccc(-c2cn(-c3ccccc3)c3[n+]2CCS3)cc1	?	-15.7%	-72.4*	?
CCCCCCOc1ccc(/C(N)=N/O)cc1	-5.5%	37.4%	59.6	10.0%
O=C(OC1Cc2c(O)cc(O)cc2OC1c1cc(O)c(O)c(O)c1-c1c(C2Oc3cc(O)cc(O)c3CC2OC(=O)c2cc(O)c(O)c(O)c2)cc(O)c(O)c1O)c1cc(O)c(O)c(O)c1 (stereo unspecified)	·	-16.5%	·	·
CCOC(=O)c1nnc(-c2ccccc2)nc1Sc1ccccc1Cl	?	25.1µM*	111.6	-21.4%
COc1cccc(OCc2cc(/C=N/Nc3ccc(C(=O)O)cc3)ccc2OC)c1	-2.3%	0.891µM*	8.6	·
Cc1cc(C(=O)CCl)c(C)n1CCc1ccccc1	?	28.2µM*	-100.4*	?
Cn1c(=O)c2c(nc(Oc3ccc(F)cc3)n2Cc2ccc(F)cc2)n(C)c1=O	·	0.0%	-2.2	23.4%[46.1 µM]
CN(C(=O)c1ccccc1F)C(c1ccccc1)c1ccccc1	?	-7.7%	14.9	11.2µM*
C[C@@H]1COc2cc(F)ccc2S(=O)(=O)N1	·	·	·	-6.9%[46.1 µM]
CCOc1cc(CNCCO)ccc1OCC(=O)NC(C)(C)C	5.3%[46.1 µM]	-14.8%	-17.2	16.9%
Cc1cccc(NC(=O)COC(=O)CCCC2=NS(=O)(=O)c3ccccc3N2)c1	-0.3%[46.1 µM]	3.0%	-104.2*!	?
Cc1cc(NC(=O)CSCC(=O)Nc2cc(C(F)(F)F)ccc2N2CCCC2)no1	-14.7%	28.2µM*	?	8.9%
CCCCN(CCCC)CC(O)CN(c1cc([N+](=O)[O-])ccc1OC)S(=O)(=O)c1ccccc1 (stereo unspecified)	?	1.7%	-20.3	?
CCOc1ccccc1C(=O)N1CCN(CCc2ccccn2)CC1	-9.7%[46.1 µM]	0.2%	2.8	-1.1%[46.1 µM]
Cc1c(C#N)c(NC(=O)CCl)n(Cc2ccccc2)c1C	?	11.2µM*	?	?
SMILES	MARV entry inh	FMDV antiviral	HCMV antiviral	Lassa entry inh
Cc1ccc(C)c(N(C)S(=O)(=O)c2ccc3[nH]cc(C(=O)NC4CCCC4)c(=O)c3c2)c1	·	-12.6%	-74.6*	-5.7%[46.1 µM]
COP(=O)(OC)/C(C=O)=N/Nc1ccc([N+](=O)[O-])cc1	10.3%[46.1 µM]	-19.5%	42.4	-28.3%[46.1 µM]
CC1Cc2ccccc2N1S(=O)(=O)c1cccc(C(=O)NCc2ccccn2)c1 (stereo unspecified)	·	-14.6%	0.0	·
O=C(CN1C(=O)/C(=C/c2ccccc2F)Sc2ccccc21)NCCCN1CCOCC1	·	-15.3%	?	·
C=CCOc1ccc(C(=O)/C=C2/C(=O)Nc3ccccc32)cc1	?	15.9%	-69.5*	-19.3%[46.1 µM]
Cc1ccc(NC(=O)C(C)Oc2ccccc2)cc1S(=O)(=O)N1CCCCCC1 (stereo unspecified)	·	-25.3%	-21.3	·
O=C(O)c1ccc(-n2nnc3ccccc32)c([N+](=O)[O-])c1	12.1%	19.3%	11.0	10.6%
N#Cc1c(NC(=O)CCCC(=O)O)sc2c1CCCCC2	1.16µM*	0.0%	-7.6	8.2µM*

Screening results from PubChem BioAssay.
